Experiment [1] in a line: small molecules captured by biotinylated probe aFSTL3 – biochemical, small-molecule microarray, fluorescence 635/667, stem cell growth factor project, primary screen (AID 1064).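 Also: measures binding of the biotinylated anti-FSTL3 antibody to printed compounds.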 Particulars: higher = more signal.
Experiment [2] can be described thus: binders from COS7 lysate, DM2A8 probe, primary screen, torsin A project, cell lysate, small-molecule microarray, fluorescence 635/667 (AID 1065). The conditions noted are these: higher = more signal, COS7 lysate expressing mutant human TOR1A.
Experiment [3] in a line: small molecules captured by biotinylated probe aFGF2 – biochemical, small-molecule microarray, fluorescence 635/667, stem cell growth factor project, primary screen (AID 1067).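 Also: measures binding of biotinylated aFGF2 protein to printed compounds on slides; z-score merges feature fluorescence and signal-to-noise across triplicate slides.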 Particulars: higher = more signal.
Experiment [4] in a line: small molecules captured by biotinylated probe aFGF10 – biochemical, small-molecule microarray, fluorescence 635/667, stem cell growth factor project, primary screen (AID 1071).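 Also: score merges 667 nm spot intensity and signal to noise from triplicate slides.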 Particulars: higher = more signal.
The target in experiment [5] is Neurogenic locus notch homolog protein 2 (Homo sapiens) (UniProt Q04721). Briefly: small molecules binding Notch2 protein – biochemical, small-molecule microarray, 635 nm fluorescence, stem cell growth factors, primary screen (AID 1073). Particulars: higher = more signal.
The target of experiment [6] is Pro-neuregulin-1, membrane-bound isoform (Homo sapiens) (UniProt Q02297). Briefly: small molecules binding neuregulin-1 protein – biochemical, small-molecule microarray, fluorescence 635/667, psychiatric disease protein project, primary screen (AID 1075).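 Also: score combines 667 nm spot fluorescence with signal to noise.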 The conditions noted are these: NRG1 binding, 635 nm fluorescence, higher = more signal.
Experiment [7] deals with Neuregulin-1 EGF-like domain. Kind of experiment: small molecules binding NRG1 EGF domain – biochemical, small-molecule microarray, 635 nm fluorescence, primary screen (AID 1081).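 Also: binding of the protein to compounds printed on small-molecule microarray slides.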 Particulars: higher = more signal.
A short description of experiment [8]: FRG1 expression reporter modulators in myotubes – cell-based, C2C12 myotubes, firefly/Renilla luciferase, luminescence, FRG1 inhibition for FSHD, primary screen (AID 1084). Particulars: FRG1 promoter luciferase, higher = more signal, called active from +8 up or from −8 down.
Experiment [9] in a line: small molecules captured by biotinylated probe aFST – biochemical, small-molecule microarray, fluorescence 635/667, stem cell growth factor project, primary screen (AID 1086).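 Also: score merges 667 nm fluorescence with signal-to-noise of each printed compound spot.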 Particulars: higher = more signal.
A short description of experiment [10]: binders of probe aHhip on microarray, primary screen, stem cell growth factor project, biochemical, small-molecule microarray, fluorescence 635/667 (AID 1087).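 Also: score merges spot fluorescence at 667nm with spot signal to noise ratio.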 The conditions noted are these: higher = more signal.
In experiment [11] the test system is PRMT1 (protein arginine N-methyltransferase 1). Briefly: small molecules binding arginine methyltransferase PRMT1 – biochemical, small-molecule microarray, 635 nm fluorescence, primary screen (AID 1088).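 Also: binding of Prmt1 protein to compounds spotted on small-molecule microarray slides.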 The conditions noted are these: higher = more signal.
The nature of experiment [12]: growth effects on S. cerevisiae YJM789 – YJM789 clinical isolate, OD600, 24 h, basal, primary screen (AID 1089).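 Also: growth of clinical yeast isolate S. cerevisiae YJM 789 seeded 1000 cells per well; test concentration not given here.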 Particulars: higher = more signal, called active from +8 up or from −8 down.
The nature of experiment [13]: S. pombe growth modifiers, basal conditions – strain 972, OD600, 24 h, no modulator, primary screen (AID 1090).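 Also: basal condition with compound alone and no growth modifier present; test concentration not given here.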 Particulars: S. pombe 972 growth, higher = more signal, called active from +8 up or from −8 down.
Experiment [14] can be described thus: budding yeast growth modifiers under rapamycin – strain BY4716, OD600, 96 h, primary screen (AID 1091). Also: test concentration not given here. The conditions noted are these: S. cerevisiae BY4716 + rapamycin, higher = more signal, called active from +8 up or from −8 down.
In experiment [15] the target is Torsin-1A-interacting protein 2 (Homo sapiens) (UniProt Q8NFQ8). Kind of experiment: small molecules binding lysate-expressed LULL1 – cell lysate, human LULL1 lysate, 635/667 nm fluorescence, primary screen (AID 1092).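 Also: probe is lysate of COS7 cells overexpressing human LULL1; score merges per-feature 667 nm fluorescence with signal-to-noise.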 The conditions noted are these: small-molecule microarray, hLULL1 lysate binding, 635 nm fluorescence; higher = more signal.
A short description of experiment [16]: optical density change of DRC41 E. coli – strain DRC41, OD650, 24 h, E. coli filamentation project, primary screen (AID 1093).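 Also: MC1000 strain lacking acrAB efflux and sulA so SOS filamentation is blocked; test concentration not given here.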 Particulars: E. coli DRC41 growth, higher = more signal, called active from +8 up or from −8 down.
A short description of experiment [17]: probe aLefty2 binding to arrayed compounds – biochemical, biotinylated probe, 635/667 nm fluorescence, primary screen (AID 1094).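 Also: score merges spot fluorescence near 667 nm with spot signal-to-noise ratio.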 Particulars: small-molecule microarray, higher = more signal.
Experiment [18] has as its system Noggin (protein binding on small-molecule microarray). Briefly: small molecules binding Noggin protein – biochemical, 635/667 nm fluorescence, primary screen (AID 1095).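 Also: score merges 667 nm feature fluorescence with signal to noise over triplicate slides.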 Particulars: 635 nm fluorescence, higher = more signal.
For experiment [19], the target named is Neurogenic locus notch homolog protein 3 (Homo sapiens) (UniProt Q9UM47). Briefly: small molecules binding NOTCH3 protein – biochemical, 635/667 nm fluorescence, primary screen (AID 1096). Particulars: small-molecule microarray, 635 nm fluorescence, higher = more signal.
The nature of experiment [20]: probe aEGFR binding to arrayed compounds – biochemical, biotinylated probe, 635/667 nm fluorescence, primary screen (AID 1097).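 Also: probe is a biotinylated anti-EGFR antibody binding compounds printed on slides; score combines fluorescence near 667 nm and signal to noise of each spot.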 Particulars: small-molecule microarray, higher = more signal.

The structures appear in SMILES notation. The source made the active and inactive calls.

Neurogenic locus notch homolog protein 2 (Homo sapiens), sequence (Q04721 whole entry, looked up, canonical isoform): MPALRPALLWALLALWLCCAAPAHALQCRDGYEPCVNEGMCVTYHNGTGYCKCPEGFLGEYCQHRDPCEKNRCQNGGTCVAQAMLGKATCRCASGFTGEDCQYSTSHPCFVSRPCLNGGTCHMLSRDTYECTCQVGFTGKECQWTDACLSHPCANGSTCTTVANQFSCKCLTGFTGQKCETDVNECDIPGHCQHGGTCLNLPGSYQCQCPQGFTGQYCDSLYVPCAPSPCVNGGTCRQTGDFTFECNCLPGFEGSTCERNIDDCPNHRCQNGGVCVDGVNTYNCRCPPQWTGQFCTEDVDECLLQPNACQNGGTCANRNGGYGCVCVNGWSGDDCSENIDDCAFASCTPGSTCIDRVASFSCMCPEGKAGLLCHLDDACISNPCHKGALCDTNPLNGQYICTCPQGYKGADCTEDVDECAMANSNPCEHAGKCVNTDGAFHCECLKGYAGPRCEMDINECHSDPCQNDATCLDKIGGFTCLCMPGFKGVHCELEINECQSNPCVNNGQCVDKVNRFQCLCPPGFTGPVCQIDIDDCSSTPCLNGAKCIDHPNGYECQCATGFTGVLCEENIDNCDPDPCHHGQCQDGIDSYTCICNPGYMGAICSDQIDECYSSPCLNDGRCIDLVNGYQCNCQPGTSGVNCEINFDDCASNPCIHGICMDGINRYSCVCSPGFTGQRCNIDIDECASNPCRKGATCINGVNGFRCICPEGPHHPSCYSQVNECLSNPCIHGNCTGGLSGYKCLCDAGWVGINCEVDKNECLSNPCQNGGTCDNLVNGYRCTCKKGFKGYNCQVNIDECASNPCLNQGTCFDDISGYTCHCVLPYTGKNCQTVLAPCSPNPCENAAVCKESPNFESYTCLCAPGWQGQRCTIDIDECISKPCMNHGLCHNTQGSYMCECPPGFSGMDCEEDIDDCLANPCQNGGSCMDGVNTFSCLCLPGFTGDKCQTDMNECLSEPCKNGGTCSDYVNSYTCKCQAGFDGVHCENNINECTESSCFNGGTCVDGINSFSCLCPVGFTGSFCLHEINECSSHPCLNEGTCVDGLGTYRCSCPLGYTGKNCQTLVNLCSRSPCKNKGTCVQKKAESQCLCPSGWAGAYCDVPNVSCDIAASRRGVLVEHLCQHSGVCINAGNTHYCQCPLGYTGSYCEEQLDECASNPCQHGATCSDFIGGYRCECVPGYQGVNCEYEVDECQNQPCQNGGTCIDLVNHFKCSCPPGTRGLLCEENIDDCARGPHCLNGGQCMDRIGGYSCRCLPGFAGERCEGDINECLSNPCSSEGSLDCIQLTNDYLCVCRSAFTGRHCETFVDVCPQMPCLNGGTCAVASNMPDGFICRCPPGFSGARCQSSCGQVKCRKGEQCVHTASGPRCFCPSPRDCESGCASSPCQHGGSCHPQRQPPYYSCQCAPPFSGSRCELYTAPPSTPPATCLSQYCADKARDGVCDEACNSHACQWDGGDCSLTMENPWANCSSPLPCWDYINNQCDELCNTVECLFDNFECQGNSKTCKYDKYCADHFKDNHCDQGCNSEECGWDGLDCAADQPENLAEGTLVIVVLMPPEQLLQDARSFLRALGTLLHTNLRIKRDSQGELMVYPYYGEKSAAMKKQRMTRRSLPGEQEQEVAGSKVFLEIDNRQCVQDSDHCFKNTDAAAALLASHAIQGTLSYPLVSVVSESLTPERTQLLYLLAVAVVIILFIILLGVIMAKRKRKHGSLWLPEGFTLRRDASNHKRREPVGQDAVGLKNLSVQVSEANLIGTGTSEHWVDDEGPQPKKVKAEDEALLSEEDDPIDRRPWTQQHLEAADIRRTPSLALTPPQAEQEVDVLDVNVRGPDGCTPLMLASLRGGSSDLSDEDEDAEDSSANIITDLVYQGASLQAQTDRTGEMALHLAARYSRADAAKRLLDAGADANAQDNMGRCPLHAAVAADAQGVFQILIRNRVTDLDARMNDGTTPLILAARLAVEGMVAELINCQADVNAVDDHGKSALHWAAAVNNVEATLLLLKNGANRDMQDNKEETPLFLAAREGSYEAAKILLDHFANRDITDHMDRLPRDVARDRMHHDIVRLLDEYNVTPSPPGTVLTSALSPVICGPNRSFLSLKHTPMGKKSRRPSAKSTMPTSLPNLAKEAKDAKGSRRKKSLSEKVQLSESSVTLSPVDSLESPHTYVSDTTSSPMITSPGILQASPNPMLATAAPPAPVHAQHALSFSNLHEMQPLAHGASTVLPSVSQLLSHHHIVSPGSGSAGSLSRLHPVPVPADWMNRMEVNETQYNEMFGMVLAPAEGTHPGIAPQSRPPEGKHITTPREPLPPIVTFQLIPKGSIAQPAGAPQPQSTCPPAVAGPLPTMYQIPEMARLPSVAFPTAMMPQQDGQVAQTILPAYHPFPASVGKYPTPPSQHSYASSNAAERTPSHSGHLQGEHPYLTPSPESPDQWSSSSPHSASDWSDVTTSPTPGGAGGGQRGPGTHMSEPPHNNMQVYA
Torsin-1A-interacting protein 2 (Homo sapiens), sequence (Q8NFQ8 whole entry, looked up): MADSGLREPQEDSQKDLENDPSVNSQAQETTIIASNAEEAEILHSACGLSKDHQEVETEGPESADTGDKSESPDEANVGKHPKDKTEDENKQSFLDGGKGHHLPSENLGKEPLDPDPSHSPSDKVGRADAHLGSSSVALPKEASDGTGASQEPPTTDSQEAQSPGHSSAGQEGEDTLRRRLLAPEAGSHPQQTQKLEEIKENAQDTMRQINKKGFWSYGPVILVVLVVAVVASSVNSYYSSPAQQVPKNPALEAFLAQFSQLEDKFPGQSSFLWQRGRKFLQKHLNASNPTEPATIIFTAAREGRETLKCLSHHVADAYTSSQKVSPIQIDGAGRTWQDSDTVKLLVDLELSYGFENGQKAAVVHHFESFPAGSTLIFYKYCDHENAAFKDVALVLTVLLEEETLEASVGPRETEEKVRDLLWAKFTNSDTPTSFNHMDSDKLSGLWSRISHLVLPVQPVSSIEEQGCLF
Pro-neuregulin-1, membrane-bound isoform (Homo sapiens), sequence (Q02297 whole entry, looked up, the tested form may be a part, canonical isoform): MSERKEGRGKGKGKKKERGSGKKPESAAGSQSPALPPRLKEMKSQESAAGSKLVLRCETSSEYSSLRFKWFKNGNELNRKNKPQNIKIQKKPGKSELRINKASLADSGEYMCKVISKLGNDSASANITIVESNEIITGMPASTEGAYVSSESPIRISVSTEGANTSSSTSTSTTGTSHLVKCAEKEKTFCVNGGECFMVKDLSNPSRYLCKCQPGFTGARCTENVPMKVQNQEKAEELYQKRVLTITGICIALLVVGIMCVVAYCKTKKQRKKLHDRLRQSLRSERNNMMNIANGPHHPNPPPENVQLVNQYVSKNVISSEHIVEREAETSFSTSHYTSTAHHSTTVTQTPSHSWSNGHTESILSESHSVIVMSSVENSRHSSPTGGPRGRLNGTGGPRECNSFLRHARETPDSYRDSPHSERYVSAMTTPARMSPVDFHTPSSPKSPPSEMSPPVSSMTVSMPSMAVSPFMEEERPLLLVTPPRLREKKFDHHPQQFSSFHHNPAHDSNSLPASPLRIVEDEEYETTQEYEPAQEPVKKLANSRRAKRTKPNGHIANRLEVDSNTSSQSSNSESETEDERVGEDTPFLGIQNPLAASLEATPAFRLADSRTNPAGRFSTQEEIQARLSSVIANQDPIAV

On to `CCC(CC)C(O)C1C=CC2C(=O)N(c3ccccc3)C(=O)C2N1Nc1ccc(C#N)cc1` (stereo not given), for which the composite z-score in experiment [1] was found to be 1.07; in experiment [2], 0.693; in experiment [3], 0.326; in experiment [4], 0.884; in [5] it was 1.64; in [6], 1.77. In addition, the composite z-score in [7] was 1.29; in experiment [9] it was 1.22; in [10] it was -0.271; in [11], 1.55; in experiment [15], 3.2; in experiment [17], 0.615. Moreover, the results for the composite z-score in experiment [18], in experiment [19] and in [20] were -0.136, 1.04 and 0.334, respectively. Moreover, the z-score is -1.02 (inactive) in [8]; -0.295 (inactive) in experiment [12]; 0.621 (inactive) in [13]; 1.28 (inactive) in experiment [14]; -0.279 (inactive) in experiment [16].

Regarding `C=CCC(OC(C)=O)[C@@H]1[C@@H](N(Cc2ccc(-c3ccccc3)cc2)C(=O)Cc2ccc(OC)cc2)c2cc(OCCCO)ccc2N1C(=O)c1ccc2ccccc2n1` (stereo not given in full), the composite z-score in experiment [1] was 0.0604; in [2] it was -0.11; in experiment [3] it was -0.0074; in experiment [4], -0.0502; in experiment [5], 0.0378; in experiment [6], -0.111. The composite z-score in [7] was -0.271; in experiment [9], 0.411; in [10], -0.0994; in experiment [11], -0.298; in [15], 1.02; in experiment [17] it was 0.0171. The composite z-score in experiment [18] is -0.49; in experiment [19], 0.0617; in experiment [20], -0.0784. For the same molecule, the z-score in experiment [8] was -0.83 (inactive); in [12] it was -1.15 (inactive); in experiment [13] it was -0.832 (inactive); in experiment [14], -0.551 (inactive); in experiment [16], 0.374 (inactive).

Turning to `CN1CCC(CCCO)=CC1c1ccc(CN2CCCC2)cc1` (stereo not given), the composite z-score in experiment [1] is 1.16; in [2] it was 2.31; in experiment [3], 0.0626; in [4], 0.789; in experiment [5], 1.12; in experiment [6] it was 1.7. The composite z-score in [7] is 1.27; in experiment [9] it was 0.612; in experiment [10], -0.0237; in [11], 1.54; in experiment [15], 2.18; in [17] it was 0.36. In addition, the values for the composite z-score in experiment [18], in experiment [19] and in [20] were 1.72, 1.07 and 0.337, respectively. The z-score in [8] is 0.745 (inactive); in experiment [12], -1.05 (inactive); in experiment [13], -2.41 (inactive); in experiment [14] it was -0.763 (inactive); in [16], -0.145 (inactive).

Consider `COc1cc2c(cc1O)C(C)N(Cc1cccc(OC(F)(F)F)c1)CC2` (stereo not given), for which the composite z-score is 0.067 in experiment [1]; -0.142 in experiment [2]; 0.139 in [3]; 0.953 in experiment [4]; 1.23 in [5]; 2.13 in experiment [6]. For the same molecule, the composite z-score is 1.47 in [7]; 0.226 in experiment [9]; -0.205 in experiment [10]; 1.42 in experiment [11]; 3.02 in experiment [15]; -0.0719 in experiment [17]. Also, the composite z-score in experiment [18] is 0.205; in experiment [19], 0.76; in experiment [20], -0.0697. Further, the z-score is 0.734 (inactive) in experiment [8]; -0.167 (inactive) in experiment [12]; -2.4 (inactive) in experiment [13]; -1.09 (inactive) in experiment [14]; -1.26 (inactive) in [16].

`COC(=O)[C@@]1(Cc2ccc(F)cc2)[C@H]2c3cc(C(=O)N4CCCC4)n(Cc4cccc5ccccc45)c3C[C@H]2CN1C(=O)c1ccccc1`: the composite z-score in experiment [1] was 0.242; in experiment [2], 0.312; in [3], 0.148; in [4], 0.62; in experiment [5] it was 1.57; in experiment [6] it was 2.16. Further, the composite z-score in experiment [7] turned out to be 1.35; in [9], 0.558; in [10], 0.762; in experiment [11], 0.187; in experiment [15] it was 3.85; in experiment [17], 0.698. The values for the composite z-score in experiment [18], in [19] and in experiment [20] were -0.275, 0.941 and 0.245, respectively. The z-score in experiment [8] was 0.272 (inactive); in [12], 0.0247 (inactive); in experiment [13] it was 0.702 (inactive); in [14], 0.307 (inactive); in experiment [16], -1.48 (inactive).

Values taken from PubChem BioAssay.
